Screening data: PubChem BioAssay, National Center for Advancing Translational Sciences (NCATS)
Compounds with a hit are over-represented: about 12% of the library has one in this group of screens.
HP1b binding inh: HP1-beta chromodomain-methylated histone interaction inhibition; Potency, µM (highest dose often 114 µM), for inactives: top-dose activity change, negative = inhibition, hits mostly inhibitors; AlphaScreen HP1-beta / biotin-H3K9me3 peptide binding; 390,000 compounds, 0.56% hits; P83916; further: nearly all actives have a fitted effect of over 70% in size
Target sequence (P83916 whole entry, looked up): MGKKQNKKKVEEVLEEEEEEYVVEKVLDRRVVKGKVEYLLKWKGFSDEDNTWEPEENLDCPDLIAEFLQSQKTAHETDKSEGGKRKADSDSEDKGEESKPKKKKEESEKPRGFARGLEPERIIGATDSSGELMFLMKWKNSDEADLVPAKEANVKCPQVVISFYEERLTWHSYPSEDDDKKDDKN
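HP1-beta protein (50 nM final) preincubated 30 min at room temperature with biotinylated H3(1-18)K9me3 peptide (50 nM) in PBS pH 7.4, 0.01% Tween-20, then compound added for 30 min. AlphaScreen streptavidin donor/nickel chelate acceptor beads (10 ug/mL final), 30 min dark, luminescence read.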
Sfp PPTase inh: Sfp phosphopantetheinyl transferase inhibition | 310,000 compounds, 3.5% hits | Potency, µM, for inactives: largest response in the series, negative = inhibition, most hits filed as inhibitors | Q9F4F7 | AID 1490 | Biochemical Sfp PPTase activity, qHTS;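 further: the enzyme is Sfp with the accession as filed and its product quenches rhodamine fluorescence; 0% = enzyme reaction without inhibitor and -100% = no enzyme wells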
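After 15 min at room temperature with compound, 15 nM Sfp received 5 uM rhodamine-CoA plus 12.5 uM BHQ-2-ybbR (50 mM Hepes pH 7.6, 10 mM MgCl2). Rate came from the fluorescence difference over 30 min, ex 525/em 598 nm.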
BAZ2B block: inhibitors of human BAZ2B bromodomain; Q9UIF8; AlphaScreen BAZ2B-H3K14Ac peptide displacement; Potency, µM (top dose mostly 114 µM), for inactives: at the highest dose activity change, negative = inhibition, usual class: inhibitors; 360,000 compounds, 4.4% hits; AID 504333; further: on the % scale 0 is the no-effect control and ±100 the full control effect; nearly all actives have a fitted effect of over 60% in size
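Complex of BAZ2B and biotin-H3K14Ac (50 nM apiece) forms over 30 min at RT, then faces library compounds up to 110 uM for another 30 min; AlphaScreen beads added, 20 min dark incubation, luminescence read.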
JMJD2A Tudor inh: blocks the human JMJD2A Tudor domain. AlphaScreen JMJD2A-Tudor / H3K4me3 peptide binding. Potency, µM (highest dose often 114 µM), without a hit: at the top dose activity change, negative = inhibition, most hits filed as inhibitors. 390,000 compounds, 4.4% hits. O75164. AID 504339; further: on the % scale 0 is the no-effect control and ±100 the full control effect; nearly all actives have a fitted effect of over 50% in size
G9a block: inhibitors of human histone lysine methyltransferase G9a; AID 504332; 350,000 compounds, 8.8% hits; Potency, µM (doses to about 102 µM), for the others: at the top dose activity, negative = inhibition, usual class: inhibitors; Q96KQ7; G9a H3K9 monomethylation, AlphaScreen, 2 h; further: on the % scale 0 is the no-effect control and ±100 the full control effect; nearly all actives have a fitted effect of over 75% in size
Target sequence (Q96KQ7 913-1193 limits assumed): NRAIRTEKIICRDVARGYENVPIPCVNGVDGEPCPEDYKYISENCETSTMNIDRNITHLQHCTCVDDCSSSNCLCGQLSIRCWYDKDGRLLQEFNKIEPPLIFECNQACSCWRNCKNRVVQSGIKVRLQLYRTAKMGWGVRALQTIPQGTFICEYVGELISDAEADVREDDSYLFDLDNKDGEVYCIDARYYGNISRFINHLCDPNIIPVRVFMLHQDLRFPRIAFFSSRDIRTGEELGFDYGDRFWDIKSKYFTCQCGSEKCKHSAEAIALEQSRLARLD
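Chemiluminescent proximity detection of H3K9 monomethylation, read after 10 min bead incubation in the dark. Reaction: 20 nM G9a, 500 nM biotin-H3K9 peptide, 20 uM SAM cofactor, 2 h, room temperature, following 15 min enzyme-compound preincubation.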
L3MBTL1 block: inhibitors of human L3MBTL1; AlphaScreen L3MBTL1–H3K9me1 peptide binding; Potency, µM (highest dose often 57.1 µM), for inactives: at the top dose activity, negative = inhibition, hits mostly inhibitors; 230,000 compounds, 0.66% hits; AID 485360; further: on the % scale 0 is the no-effect control and ±100 the full control effect; nearly all actives have a fitted effect of over 60% in size
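AlphaScreen assay: L3MBTL1 (50 nM final) was preincubated 30 min at room temperature with biotinylated H3(1-15)K9me1 peptide (75 nM final), then 30 min with library compounds; streptavidin donor and nickel chelate acceptor beads (10 ug/mL final) added, 30 min dark.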
Active calls of the source: *; u = inconclusive; x = not tested or not shown; [ ] = another dose, or the depositor's remark. The call rests on the fitted dose curve; in most records, active means well fitted curve in the direction sought with a large enough effect; inconclusive means small, poorly fitted or top-dose-only effect, or another doubt; inactive means no such curve, though single readings can be large; an effect the other way counts as inactive or inconclusive. Potency means the concentration at half of the fitted maximal effect.

SMILES	HP1b binding inh	Sfp PPTase inh	BAZ2B block	JMJD2A Tudor inh	G9a block	L3MBTL1 block
COc1ccccc1NS(=O)(=O)c1cc(NC(=O)CCC2CCCC2)ccc1N1CCOCC1	36.2%	12.7%	u	-14.8%	1.41µM*	u
COc1ccc(-c2nc3scc(CCNS(=O)(=O)c4ccc(Oc5ccccc5)cc4)n3n2)cc1OC	13.8%	x	-16.6%	-20.8%	23.6%[59 µM]	x
Cc1cc(C(=O)C(C)OC(=O)c2cnccn2)c(C)n1-c1ccccc1 (stereo not drawn)	-11.9%	x	25.1µM*	u	56.2µM*	-21.8%
Cc1ccc(/C=C/C(=O)N2CCC(c3nc4ccccc4o3)CC2)cc1	21.0%	x	u	-6.0%	-36.0%[59 µM]	x
CC(C)(C)C(=O)Nc1ccccc1C(=O)OCc1cc(=O)n2ccsc2n1	33.5%	x	-9.7%	-0.3%	1.5%[12.7 µM]	x
Cc1ccc(C(=O)Nc2cc(Cl)ccc2-n2cncn2)o1	29.8%	x	0.0%	-12.6%	8.91µM*	7.6%
O=C(/C=C/c1ccc(Br)cc1)NC(=O)c1ccccc1O	-8.0%	0.2%	u	-11.5%[57.1 µM]	u	-24.2%
Cc1onc(-c2ccccc2)c1C(=O)OCc1nnc(-c2ccccc2)o1	46.7%	x	28.9%	21.4%	-0.1%[0.501 µM]	-2.0%
Cc1[nH]c2ccccc2c1SCc1ccccc1	47.2%	-0.3%	9.4%	-10.4%	2.4%	10.9%
CCOc1ccc2c(c1)c(=O)c(S(=O)(=O)c1ccc(Cl)cc1)cn2Cc1ccccc1C	7.2%	x	-15.8%	-29.1%	1.1%[59 µM]	x
CCOC(=O)c1ccc(N2C(=O)c3n[nH]c(-c4ccco4)c3C2c2ccc(OCC)cc2)cc1 (stereo not drawn)	-24.2%	x	x	u	-56.9%[59 µM]	x
NC(=O)CCCCn1ccc(NC(N)=NCC(F)(F)F)n1	x	7.7%	x	x	30.6%[59 µM]	x
COc1ccc(-c2ccc(NC(=O)c3ccco3)cc2)nn1	-7.9%	x	9.1%	-21.3%	39.8µM*	-6.2%
CCOc1ccc(NC(=O)c2c(NCc3cccs3)sc3c2CCCCC3)cc1	-4.7%	x	u	u	8.91µM*	x
COC(=O)c1ccc(C)cc1	45.3%	x	x	-7.5%	x	1.7%
CCCCNc1oc(-c2ccc(COc3ccccc3C)o2)nc1C#N	10.4%	x	-34.2%	-18.9%	u	x
COc1ccccc1OCCn1ccnc1	u	-30.5%	u	3.55µM*	x	29.5%
COc1ccc(N2CCN(CCCNC(=O)c3cc(Nc4ccc(OC)cc4OC)nc4ccccc34)CC2)cc1	u	x	15.8µM*	25.1µM*	12.6µM*	x
C/C=C/Cn1c(SC)nc2c1c(=O)[nH]c(=O)n2C	5.1%	u	-2.5%	-6.2%[11.4 µM]	8.91µM*	1.5%
COc1ccc(Nc2c(-c3ccc(C)o3)nc3ccccn23)cc1	-17.9%	x	x	u	x	x
CCC(NC(=O)Nc1cc(OC)ccc1OC)c1c(-n2cccc2)sc2c1CCN(CC)C2 (stereo not drawn)	u	x	39.8µM*	56.2µM*	14.1µM*	x
CCOc1ccccc1Nc1nnc(SCC(=O)Nc2cccc(S(=O)(=O)NC3=NCCCCC3)c2)s1	22.0%	u	-8.8%	-7.5%	39.8µM*	-8.0%
O=C(CCCN1C(=O)/C(=C/c2cccs2)SC1=S)NNC(=O)c1ccccc1O	22.6%	21.0%	56.2µM*	-17.9%	18.8%[59 µM]	u
O=C(NCc1n[nH]c(=S)n1-c1ccc(Cl)c(Cl)c1)c1ccc(S(=O)(=O)N2CCCCC2)cc1	14.3%	-3.3%	-27.1%	-28.6%	8.91µM*	x
O=C(Nc1ccc(-n2cccn2)cc1)C1CCCCN1Cc1cccc2cccnc12 (stereo not drawn)	12.1%	-2.5%	u	-29.3%	19.8%[59 µM]	x
SMILES	HP1b binding inh	Sfp PPTase inh	BAZ2B block	JMJD2A Tudor inh	G9a block	L3MBTL1 block
CSc1ccccc1NC(=O)C(C)N(C)CC(=O)N1CCN(Cc2ccccc2)CC1 (stereo not drawn)	u	x	x	10µM*	x	x
O=C(O)CNC(=O)c1ccc(OC(F)F)cc1	43.4%	26.9%	-6.2%	-7.6%	-14.5%[59 µM]	1.1%
COc1ccc(N2CCN(C(=O)c3ccc4c(c3)NC(=O)C(CSCc3c(F)cccc3Cl)N4)CC2)cc1 (stereo not drawn)	x	-26.9%	-33.4%[57.1 µM]	x	31.6µM*	x
CCCCC(=O)OC1=C(C(C)=O)N(Cc2ccccc2)S(=O)(=O)c2ccccc21	15.0%	x	u	79.4µM*	u	x
COc1ccc(/C=C2\SC(=S)N(CCC(=O)NCCCn3ccnc3)C2=O)cc1	44.1%	6.8%	25.1µM*	16.3%	56.2µM*	x
COc1ccc(-c2c3c(=O)n(C)c(=O)n(C)c3cn2-c2cccc(N)c2)cc1	u	x	u	u	11.2µM*	x
CCOC(=O)N1CCc2c(sc3c2c(=O)n(CCc2ccccc2)c(=O)n3Cc2c(F)cccc2Cl)C1	34.0%	x	-22.2%	-3.0%	-2.9%[59 µM]	x
O=C(/C=C\c1ccc(-c2ccccc2)o1)c1ccccc1	u	11.2µM*	31.6µM*	-31.5%	10µM*	-19.9%
COc1ccc(C2C(=O)N(C3CCCCCC3)CC(=O)N2CCC2=CCCCC2)cc1 (stereo not drawn)	25.4%	x	-1.9%	-13.1%	-28.6%[59 µM]	x
COc1cc(OC)c(C(=O)Nc2ncn[nH]2)cc1OC	32.0%	x	x	50.1µM*	x	x
Cc1ccc(OCCNC(=O)/C=C/c2ccco2)cc1C	3.4%	10µM*	-32.3%	-22.1%	x	-20.9%
O=C(NNC(=S)NC(=O)c1cccc([N+](=O)[O-])c1)c1ccc(Br)cc1	-1.2%	-1.6%	-1.8%	-21.1%	44.7µM*	x
COc1ccc(OC)c2sc(N(CCN(C)C)C(=O)/C=C/c3cccs3)nc12	7.5%[57 µM]	-16.9%	-24.9%	u	x	x
CS(=O)(=O)Nc1cccc(-c2cnc3ccccc3n2)c1	15.7%	-18.6%	0.7%	-13.6%	44.7µM*	x
Cc1cc([N+](=O)[O-])nn1CC(=O)Nc1cccc2nonc12	-4.9%	-25.6%	u	-35.0%	56.2µM*	-5.8%
CCc1ccc2c(c1)-c1ccccc1S(=O)(=O)N2CC(=O)N1CCC(C)CC1	13.5%	x	-14.6%	-20.9%	-25.5%[59 µM]	x
